Records with an inconclusive call do not appear. The source made the active and inactive calls. Unless noted, the call rests on the fitted dose curve.

Assay [1] concerns the target Alpha-galactosidase (Coffea arabica) (UniProt Q42656). As to the kind of experiment: Counterscreen for Glucocerebrosidase Inhibitors: qHTS Assay for Coffee Bean alpha-Galactosidase at pH 5.9 (AID 998; active means well fitted curve in the direction sought with a large enough effect; an effect the other way counts as inactive or inconclusive;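 further: plate controls were uninhibited enzyme for no effect and no-enzyme basal signal for full effect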). In a few lines:
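In 50 mM citric acid pH 5.9 with 0.005% Tween-20, coffee bean enzyme hydrolyses 80 uM 4-MU alpha-D-galactopyranoside over 20 min at RT. Activity is normalized to controls; AC50 comes from Hill-modelled concentration-response data.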
In general terms: A counterscreen serves to expose hits that act by an unwanted route or on another target.

Assay [2] is described as follows: Inducers of the Endoplasmic Reticulum Stress Response (ERSR) in human glioma: Validation (AID 504836; active means well fitted curve in the direction sought with a large enough effect; an effect the other way counts as inactive or inconclusive; further: 0% is about no effect). The method in brief:
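Stably transfected U87-MG human glioma cells carrying a GRP78-based luminescent sensor were seeded at 1000 cells/well, pin-dosed with compounds and incubated 16 h. Luciferase reagent was then added, and end-point luminescence was read after 10 min at room temperature.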

Assay [3] in a line: qHTS for Inhibitors of the Functional Ribonucleoprotein Complex (vRNP) of Lassa (LASV) Arenavirus: LASV Primary Screen - GLuc reporter signal (AID 1347082; calls by dose curve; tested in HEK293 reporter line; further: nearly all actives have a fitted effect of over 60% in size; further: potency means the concentration at half of the fitted maximal effect; on activity change, negative = inhibition: on the % scale 0 is the no-effect control and ±100 the full control effect). On the technique in general: Quantitative high-throughput screening tests each substance at several concentrations.
Assay [4] is described as follows: qHTS for Inhibitors of the Functional Ribonucleoprotein Complex (vRNP) of Lassa (LASV) Arenavirus: Viability assay - alamar blue signal for LASV Primary Screen (AID 1347083; calls by dose curve; tested in HEK293 reporter line; further: nearly all actives have a fitted effect of over 80% in size; further: potency means the concentration at half of the fitted maximal effect).
Assay [5] can be described thus: qHTS for Inhibitors of the Functional Ribonucleoprotein Complex (vRNP) of Lymphocytic Choriomeningitis Arenaviruses (LCMV): Viability assay - alamar blue signal for LCMV Primary Screen (AID 1347085; calls by dose curve; tested in HEK293 reporter line; further: nearly all actives have a fitted effect of over 80% in size; further: potency means the concentration at half of the fitted maximal effect).
Assay [6] deals with Nucleoprotein (Lymphocytic choriomeningitis virus (strain Armstrong)) (UniProt P09992). As to the kind of experiment: qHTS for Inhibitors of the Functional Ribonucleoprotein Complex (vRNP) of Lymphocytic Choriomeningitis Arenaviruses (LCMV): LCMV Primary Screen - GLuc reporter signal (AID 1347086). Further: nearly all actives have a fitted effect of over 70% in size. Further: potency means the concentration at half of the fitted maximal effect. On activity change, negative = inhibition: on the % scale 0 is the no-effect control and ±100 the full control effect.
Chain of Nucleoprotein (Lymphocytic choriomeningitis virus (strain Armstrong)) (P09992 whole entry, looked up): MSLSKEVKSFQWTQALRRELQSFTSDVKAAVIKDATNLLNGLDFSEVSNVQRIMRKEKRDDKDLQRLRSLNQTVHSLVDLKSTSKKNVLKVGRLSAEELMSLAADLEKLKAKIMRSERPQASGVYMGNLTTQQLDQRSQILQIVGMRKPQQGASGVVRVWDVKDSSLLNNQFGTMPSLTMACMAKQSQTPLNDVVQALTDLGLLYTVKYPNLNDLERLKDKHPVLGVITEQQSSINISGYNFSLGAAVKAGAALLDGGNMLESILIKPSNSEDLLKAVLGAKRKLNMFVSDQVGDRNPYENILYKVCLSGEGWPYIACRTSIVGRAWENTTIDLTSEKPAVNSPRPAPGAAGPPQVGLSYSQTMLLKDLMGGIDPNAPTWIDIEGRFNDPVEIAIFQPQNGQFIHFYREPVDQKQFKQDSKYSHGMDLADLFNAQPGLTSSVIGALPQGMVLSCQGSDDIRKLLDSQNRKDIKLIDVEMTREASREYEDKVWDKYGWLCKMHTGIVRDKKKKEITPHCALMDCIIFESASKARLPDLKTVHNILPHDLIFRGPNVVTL
Assay [7] in a line: Cytotoxicity counterscreen for inhibitors of SARS-CoV-2 cell entry (AID 1645845). Further: nearly all actives have a fitted effect of over 50% in size. In a few lines: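 After a 15 min room-temperature ATPLite 1step step, luminescence reflected ATP remaining in HEK293-ACE2 cells exposed to compound for 1 h plus 48 h at 37 C, with percent activity set by cell and no-cell controls.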
Assay [8] addresses Alpha-galactosidase (Coffea arabica) (UniProt Q42656). As to the kind of experiment: Counterscreen for Glucocerebrosidase Inhibitors: qHTS Assay for Coffee Bean alpha-Galactosidase at pH 4.5 (AID 957; active means well fitted curve in the direction sought with a large enough effect; an effect the other way counts as inactive or inconclusive;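 further: plate controls were enzyme alone for no effect and no enzyme for full effect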). In a few lines: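 Quantitative HTS of compounds (0.7 nM to 77 uM) against coffee bean alpha-galactosidase at pH 4.5, measuring 4-methylumbelliferone fluorescence released from 80 uM substrate.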

A short description of assay [9]: Validation screen for inhibitors of Lassa infection (AID 463096). Further: on the % scale 0 is the no-effect control and ±100 the full control effect.
The nature of assay [10]: Primary qHTS to identify inhibitors of SARS-CoV-2 cell entry (AID 1645846). Further: nearly all actives have a fitted effect of over 45% in size. As to conditions: activity change, negative = inhibition: at 57.1 µM (top of the series) unless noted. The method in brief:
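HEK293-ACE2 (Expi293F, stable hACE2), 1500 cells/well, o/n 37C; cpd 23 nL pin, 1 h; MLV-PP w/ SARS-CoV-2-S (Wuhan-Hu-1, Δ19 C-term); 48 h 37C; Bright-Glo luminescence; normalized vs S-PP and bald PP.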

For assay [11], the target named is Bile acid receptor (Homo sapiens) (UniProt Q96RI1). As to the kind of experiment: qHTS assay for small molecule agonists of farnesoid X receptor signaling (AID 588527).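 Further: 0% = vehicle basal and 100% = reference agonist.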 Particulars: HEK293T FXR-UAS-bla, beta-lactamase ratio, 16 h; activation: stronger effect = higher value. The method in brief: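 Quantitative HTS used FXR-UAS-bla HEK293T cells with 16 h compound incubation at 37 C. EC50 values came from concentration-response curves normalized to chenodeoxycholic acid.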
Chain of Bile acid receptor (Homo sapiens) (Q96RI1 whole entry, looked up): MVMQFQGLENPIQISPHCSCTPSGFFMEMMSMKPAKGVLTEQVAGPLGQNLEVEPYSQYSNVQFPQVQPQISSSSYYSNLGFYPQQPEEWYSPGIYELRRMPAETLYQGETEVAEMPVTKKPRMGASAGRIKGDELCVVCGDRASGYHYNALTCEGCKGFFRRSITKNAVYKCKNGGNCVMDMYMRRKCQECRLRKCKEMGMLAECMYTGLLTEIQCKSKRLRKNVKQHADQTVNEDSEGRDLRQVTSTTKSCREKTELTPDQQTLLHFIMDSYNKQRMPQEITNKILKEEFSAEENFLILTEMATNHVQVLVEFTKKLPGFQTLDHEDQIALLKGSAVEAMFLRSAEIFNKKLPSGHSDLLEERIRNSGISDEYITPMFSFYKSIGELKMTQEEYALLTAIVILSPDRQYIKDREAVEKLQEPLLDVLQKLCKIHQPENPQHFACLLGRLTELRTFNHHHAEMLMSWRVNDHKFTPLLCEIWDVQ

Assay [12] in a line: qHTS profiling of the MIPE4 collection as inhibitors of Plasmodium falciparum (3D7) proliferation (AID 743344; call rule not given here;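 further: scaled between DMSO vehicle wells and 0.29 µM artemisinin as full inhibition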). As to conditions: P. falciparum 3D7 in erythrocytes, SYBR Green DNA fluorescence, 72 h; at 28.5 µM (top of the series) unless noted. The method in brief: (§1)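 Parasite DNA was quantified by SYBR Green I fluorescence (ex 485, em 535 nm) after overnight lysis in saponin/Triton buffer at room temperature. Cultures at 0.3% parasitemia and 2.5% hematocrit were first exposed to compound for 72 h at 37 C; signals were normalised to artemisinin (0.29 uM) and vehicle wells.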

Assay [13] can be described thus: qHTS profiling of the MIPE4 collection as inhibitors of Plasmodium falciparum (DD2) proliferation (AID 743345; call rule not given here). As to conditions: P. falciparum Dd2 in erythrocytes, SYBR Green DNA, 72 h; at 28.5 µM (top of the series) unless noted. The method in brief: as §1
Assay [14] in a line: qHTS profiling of the MIPE4 collection as inhibitors of Plasmodium falciparum (DD2) proliferation (Rep 2) (AID 743346; call rule not given here). Particulars: P. falciparum Dd2 in erythrocytes, SYBR Green DNA, 72 h; at 28.5 µM (top of the series) unless noted. In a few lines:
as §1

A short description of assay [15]: qHTS profiling of the MIPE4 collection as inhibitors of Plasmodium falciparum (HB3) proliferation (AID 743347; call rule not given here;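 further: plate controls were DMSO vehicle wells for no effect and artemisinin wells for full effect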). As to conditions: P. falciparum HB3 in erythrocytes, SYBR Green DNA, 72 h; at 28.5 µM (top of the series) unless noted. The method in brief:
as §1

A short description of assay [16]: qHTS profiling for inhibitors of Plasmodium falciparum (3D7) proliferation (AID 743322; call rule not given here;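 further: infected erythrocytes exposed to compound for 72 h before lysis; 100% = DMSO vehicle wells and 0% = 0.29 µM artemisinin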). As to conditions: P. falciparum 3D7 proliferation; at 28.7 µM (top of the series). In a few lines: as §1
Assay [17] can be described thus: qHTS profiling for inhibitors of Plasmodium falciparum (DD2) proliferation (AID 743323; call rule not given here). Particulars: lower = more inhibition; at 28.7 µM (top of the series). In a few lines:
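Parasite proliferation measured via DNA-dye fluorescence, as uninfected erythrocytes lack DNA. Cultures at 0.3% parasitemia and 2.5% hematocrit incubated 72 h with compound; signal scaled between vehicle and 0.29 uM artemisinin wells.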

Assay [18] is described as follows: qHTS profiling for inhibitors of Plasmodium falciparum (HB3) proliferation (AID 743324; active means well fitted curve in the direction sought with a large enough effect; an effect the other way counts as inactive or inconclusive;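 further: 100% = DMSO vehicle wells and 0% = artemisinin-treated control wells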). As to conditions: Plasmodium falciparum HB3 blood-stage proliferation; at 28.7 µM (top of the series). The method in brief: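 SYBR Green fluorescence (485 ex/535 em) of lysed cultures, incubated overnight at room temperature in the dark, quantifies parasite DNA. Infected erythrocytes at 0.3% parasitemia and 2.5% hematocrit were exposed 72 h; values normalized to DMSO and 0.29 uM artemisinin controls.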

Chain of Alpha-galactosidase (Coffea arabica) (Q42656 whole entry, looked up): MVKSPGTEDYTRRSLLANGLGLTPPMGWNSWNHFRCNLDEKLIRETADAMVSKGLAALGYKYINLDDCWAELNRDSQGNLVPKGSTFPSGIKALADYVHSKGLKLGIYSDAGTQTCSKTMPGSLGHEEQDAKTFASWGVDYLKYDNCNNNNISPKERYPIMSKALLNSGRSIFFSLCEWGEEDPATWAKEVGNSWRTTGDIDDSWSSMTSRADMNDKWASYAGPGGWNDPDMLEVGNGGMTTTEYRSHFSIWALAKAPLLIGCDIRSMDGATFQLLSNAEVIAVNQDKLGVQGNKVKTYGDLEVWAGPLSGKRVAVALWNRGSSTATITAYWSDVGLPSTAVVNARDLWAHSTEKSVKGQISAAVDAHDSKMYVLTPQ

For the compound `COc1cccc(-c2cc(=O)c3ccccc3o2)c1N`, the compound was called inactive in assay [1] and in assay [2]. Further, the Potency entry in assay [3], in assay [4], in assay [5], in assay [6] and in [7] was “inactive” in each case.

As to `C[C@H](Cc1ccc(O)c(O)c1)[C@@H](C)Cc1ccc(O)c(O)c1`, the result in assay [8], in [1] and in [2] was inactive. Also, the Potency result in assay [9], in [3], in assay [4], in [5], in assay [6] and in assay [7] was “inactive” each time. In addition, the activity change, negative = inhibition in assay [10] is -10.6%.

Consider `O=c1c(O)c(-c2ccc(O)cc2O)oc2cc(O)cc(O)c12`, for which the outcome in [1] and in [2] was inactive. Further, the activation in assay [11] was -2.26% (inactive). Further, the Potency result in [3], in assay [4], in [5], in assay [6] and in assay [7] was “inactive” each time.

Turning to `C[C@@H](c1ncncc1F)[C@](O)(Cn1cncn1)c1ccc(F)cc1F`, the parasite growth, % of DMSO control in assay [12] was 65.8%. Further, in [13], the parasite growth remaining, % of DMSO control (lower = more inhibition) came out at 104%. The parasite growth, % of control (lower = inhibition) in [14] was determined as 115%. The same compound yielded a growth, % of control in [15] of 94.6%. The Potency entry in assay [3], in assay [4], in assay [5], in assay [6] and in [7] was “inactive” throughout. Also, in assay [10], the activity change, negative = inhibition is -26.1%.

Compound `O=C(O)c1ccccc1C(=O)Nc1ccc(-c2ccccc2)cc1` came in with a remaining parasite growth % (stronger effect = lower value) in assay [16] of 93.1%. Moreover, the activity, percent of control in assay [17] was found to be 92.6%. This compound also registered a remaining proliferation (% of control), lower = more inhibition in assay [18] of 75.7%. The compound further showed a parasite growth, % of DMSO control in assay [12] of 93.6%. Also, in assay [15], the growth, % of control came to 87.2%. Moreover, the Potency entry in assay [3], in assay [4], in assay [5], in assay [6] and in assay [7] was “inactive” each time.

`COc1ccc(CCC(=O)Nc2nc3ccc(Cl)cc3s2)cc1OC`: in assay [13], the parasite growth remaining, % of DMSO control (lower = more inhibition) stood at 66.5%. In assay [14], the parasite growth, % of control (lower = inhibition) stood at 46.1%. The Potency entry in assay [3], in assay [4], in [5], in assay [6], in [7] and in assay [10] was “inactive” in each case.

Regarding `CCC(C)N(C)C(=O)c1cc2ccccc2c(-c2ccccc2Cl)n1` (stereo unspecified), the Potency result in [9], in assay [3], in assay [4], in assay [5], in assay [6] and in assay [7] was “inactive” in each case. Also, the outcome in assay [2] was inactive. Besides, the activity change, negative = inhibition in assay [10] is 4.18%.

For the compound `Cc1cnc(C(=O)O)c[n+]1[O-]`, the Potency result in assay [3], in [4], in assay [5] and in assay [6] was “inactive” each time. Moreover, the activity change, negative = inhibition in assay [10] was -9.41%.

With `CCn1nnc2c(N3CCOCC3)nc(-c3ccc(NC(=O)Nc4ccc(C(=O)N5CCN(C)CC5)cc4)cc3)nc21`, the Potency in assay [3] was 54.4 nM (active); in [4], 24.3 nM (active); in assay [5], 30.6 nM (active); in [6], 38.5 nM (active). Also, in assay [10], the activity change, negative = inhibition was -84.5%.

As for `CCCc1c(OCCCOc2ccc(OCC(=O)O)cc2)ccc(C(C)=O)c1O`, the call in assay [1] and in assay [2] was inactive. The Potency entry in assay [9], in assay [3], in assay [4], in assay [5], in assay [6] and in [7] was “inactive” throughout. Besides, the activation in assay [11] is 3% (inactive). The activity change, negative = inhibition in assay [10] is -13.9%.

For the compound `CCN1/C(=C/C(C)=O)Sc2ccc(OC)cc21`, the compound was classed as inactive in [8], in assay [1] and in assay [2]. Further, the Potency entry in assay [9], in assay [3], in assay [4], in [5], in [6] and in [7] was “inactive” each time. Also, the activity change, negative = inhibition in [10] is -1.33%.

The values are drawn from PubChem BioAssay (NCATS).
